The values that follow come from paper PMC4336329 (PLoS ONE, 2015).

Hit rate of the full screen: of about 310,000 compounds, about 2,200 (0.71%) showed an effect of 50% or more. Effects have a minus sign here. The entries come from a sample that favours strong results as a whole.

For this experiment, the target named is human ether-à-go-go-related gene (hERG) potassium channel (human, UniProt Q12809). Kind of experiment: primary screen, population patch clamp on CHO cells stably expressing hERG; higher = less effect of the substance.
Sequence of human ether-à-go-go-related gene (hERG) potassium channel (Q12809 whole entry, looked up): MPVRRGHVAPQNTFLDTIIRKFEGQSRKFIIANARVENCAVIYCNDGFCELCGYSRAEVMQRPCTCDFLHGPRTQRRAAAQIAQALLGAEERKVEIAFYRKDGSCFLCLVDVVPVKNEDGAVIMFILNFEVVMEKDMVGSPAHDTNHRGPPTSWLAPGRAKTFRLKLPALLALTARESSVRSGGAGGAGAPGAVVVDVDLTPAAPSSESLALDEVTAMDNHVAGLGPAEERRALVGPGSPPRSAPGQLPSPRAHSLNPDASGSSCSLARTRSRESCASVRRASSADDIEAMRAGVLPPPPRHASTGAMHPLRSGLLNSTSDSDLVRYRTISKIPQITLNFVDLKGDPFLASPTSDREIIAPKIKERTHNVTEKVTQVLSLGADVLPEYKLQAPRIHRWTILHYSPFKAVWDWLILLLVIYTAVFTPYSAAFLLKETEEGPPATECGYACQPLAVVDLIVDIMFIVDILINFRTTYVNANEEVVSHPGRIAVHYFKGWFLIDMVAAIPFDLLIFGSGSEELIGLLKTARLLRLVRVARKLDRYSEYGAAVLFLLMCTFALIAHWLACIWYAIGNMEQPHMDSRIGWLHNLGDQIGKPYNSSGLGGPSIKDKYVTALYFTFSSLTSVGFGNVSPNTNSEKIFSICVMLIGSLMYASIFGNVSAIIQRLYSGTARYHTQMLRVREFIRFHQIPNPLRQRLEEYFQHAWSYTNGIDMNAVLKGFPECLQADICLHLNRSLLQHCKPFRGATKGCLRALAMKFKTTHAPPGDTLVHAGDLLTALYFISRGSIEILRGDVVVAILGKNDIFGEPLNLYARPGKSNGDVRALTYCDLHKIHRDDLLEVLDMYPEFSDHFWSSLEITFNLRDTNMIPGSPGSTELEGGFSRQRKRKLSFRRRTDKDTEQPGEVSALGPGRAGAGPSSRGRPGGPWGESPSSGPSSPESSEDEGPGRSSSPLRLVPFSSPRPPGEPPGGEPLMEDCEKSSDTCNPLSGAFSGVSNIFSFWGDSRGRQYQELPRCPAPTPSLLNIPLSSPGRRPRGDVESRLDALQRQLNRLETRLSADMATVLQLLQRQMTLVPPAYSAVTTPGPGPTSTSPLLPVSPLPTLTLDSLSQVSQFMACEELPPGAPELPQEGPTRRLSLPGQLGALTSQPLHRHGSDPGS
Turning to `O=C(C1=C(O)C(=O)N(CCCN2CCOCC2)C1c1ccc(Cl)cc1)c1cc2ccccc2o1` (centres unmarked), the “hERG current change (%, negative = inhibition) at 1uM” value worked out at 15.8%.
In the case of `CC(C)c1ccc(CNc2ccc([N+](=O)[O-])cn2)cc1`, the “hERG current change (%, negative = inhibition) at 1uM” value was found to be 9.11%.
As for `Cc1cc(OCC(=O)NC2CCN(Cc3ccccc3)CC2)c2c(C)c(C)c(=O)oc2c1`, the “hERG current change (%, negative = inhibition) at 1uM” value was 7.38%.
Consider `Cc1cc2nc(C3CCN(Cc4nnnn4Cc4ccccc4)CC3)[nH]c2cc1C`, for which the “hERG current change (%, negative = inhibition) at 1uM” value is on record as -50.7%.
As for `CC(C)CCN(C(=S)Nc1cccc(C(F)(F)F)c1)C(C)c1ccccn1` (centres unmarked), the “hERG current change (%, negative = inhibition) at 1uM” value came to 10.7%.
As for `CC(=O)N(c1ccccc1C)S(=O)(=O)c1ccc(Cl)cc1`, the “hERG current change (%, negative = inhibition) at 1uM” value came out at 10%.
As for `Cc1ccc2[nH]c3c(=O)n(CCC4=CCCCC4)cnc3c2c1`, the “hERG current change (%, negative = inhibition) at 1uM” value is recorded as 11%.
As for `CCOc1cccc(CNc2ccc(O)cc2)c1OCc1ccc(Cl)cc1Cl`, the “hERG current change (%, negative = inhibition) at 1uM” value is 10.8%.
In the case of `O=C(NCCCCc1ccccc1)Nc1cccc(F)c1`, the “hERG current change (%, negative = inhibition) at 1uM” value stood at 4.51%.
With `Cc1ccc(S(=O)(=O)NCCC(=O)NC(C)CCc2ccccc2)cc1` (centres unmarked), the “hERG current change (%, negative = inhibition) at 1uM” value is -10.7%.
Regarding `O=C(c1ccc2c(c1)OCCO2)C1CCN(C(=O)c2ccc(F)cc2)CC1`, the “hERG current change (%, negative = inhibition) at 1uM” value is on record as 4.28%.
Take `O=C(C1COc2ccccc2O1)N1CCN(c2ccc(F)cc2)CC1` (centres unmarked): the “hERG current change (%, negative = inhibition) at 1uM” value is -9.29%.
Turning to `CC(=O)c1ccc(Nc2c3c(c(C#N)c4nc5ccccc5n24)CCC3)cc1`, the “hERG current change (%, negative = inhibition) at 1uM” value is on record as -67%.
For `c1ccc(Cn2c(CNc3nc4ccccc4n3CCN3CCOCC3)nc3ccccc32)cc1`, the “hERG current change (%, negative = inhibition) at 1uM” value is listed as -54.4%.
Take `COc1ccc(OCC(=O)N2CCC3(CC2)CC(=O)c2ccccc2O3)cc1`: the “hERG current change (%, negative = inhibition) at 1uM” value is reported as -70.2%.
As to `O=c1cc(CS(=O)(=O)c2ccccc2)nc(-c2ccncc2)[nH]1`, the “hERG current change (%, negative = inhibition) at 1uM” value is on record as 11.3%.
As for `Cc1ccc(C2=NN(CCC(=O)NCCCN3CCOCC3)C(=O)CC2)cc1`, the “hERG current change (%, negative = inhibition) at 1uM” value is -9.94%.
Turning to `Cc1nc2nc(N)nn2c(C)c1C/C=C/c1ccccc1`, the “hERG current change (%, negative = inhibition) at 1uM” value turned out to be 2.83%.
In the case of `CCCCNC(=O)c1cc2c(=O)n3cccc(C)c3nc2n(Cc2ccccc2)c1=N` it was -80.7%; in that of `COc1nc(-c2ccccc2)ccc1-c1noc(COc2ccccc2)n1`, 17.7%.
For the compound `CCN(CC)CC(=O)c1c[nH]c2ccc(OC)cc12`, the “hERG current change (%, negative = inhibition) at 1uM” value is on record as 3.98%.
In the case of `CCN(CC)S(=O)(=O)c1ccc(NCCCn2ccnc2)c([N+](=O)[O-])c1` it was -7.58%.
Take `COc1ccc(-c2cc(C)no2)cc1S(=O)(=O)N(C)c1ccc(C)c(C)c1`: the “hERG current change (%, negative = inhibition) at 1uM” value is reported as 9.2%.
For `O=c1c2ccccc2nc(-c2ccccc2)n1-c1nccs1`, the “hERG current change (%, negative = inhibition) at 1uM” value is 11.6%.
Take `C=CCNC(=S)/C(=C(\[O-])c1ccc(Cl)cc1)[n+]1ccccc1`: the “hERG current change (%, negative = inhibition) at 1uM” value is on record as 11.2%.
Regarding `CC(C)OCCCn1c(=N)c(S(=O)(=O)c2ccccc2)cc2c(=O)n3ccccc3nc21`, the “hERG current change (%, negative = inhibition) at 1uM” value is -0.118%.
For `CC(CNC(=O)c1ccc(C#N)cc1)NC(=O)c1ccc(C#N)cc1` (centres unmarked), the “hERG current change (%, negative = inhibition) at 1uM” value is recorded as -81.9%.
`Cc1cccn2c(=O)c3cc(C(=O)NCCN4CCOCC4)c(=N)n(Cc4ccc(F)cc4)c3nc12`: the “hERG current change (%, negative = inhibition) at 1uM” value is recorded as -13.3%.
As to `COc1ccc(Nc2c3c(nc4ccccc24)CCCC3)cc1OC`, the “hERG current change (%, negative = inhibition) at 1uM” value is given as -78%.
`O=C(NCCS(=O)(=O)N1CCN(c2ccccc2)CC1)C1CC(=O)N(c2ccccc2)C1` (centres unmarked): the “hERG current change (%, negative = inhibition) at 1uM” value was 18%.
Under `CCc1ccc(NC(=S)N(CCN2CCCCC2)Cc2ccco2)cc1` stands -34.7%; under `COc1ccc(CCN(C)C/C=C/c2ccccc2[N+](=O)[O-])cc1OC`, -54.3%; under `COCCN(C(=O)COC(=O)c1ccc2[nH]c(C)c(C)c2c1)c1c(N)n(Cc2ccccc2)c(=O)[nH]c1=O`, 7.98%.
For `CCC(CC)NC(=O)Nc1ccccc1C`, the “hERG current change (%, negative = inhibition) at 1uM” value is 11.5%.
With `CSc1ccccc1NS(=O)(=O)c1cccc2nonc12`, the “hERG current change (%, negative = inhibition) at 1uM” value is reported as 7.17%.
With `COc1ccc(OCCSc2nc(C)c(Cc3ccccc3)c(=O)[nH]2)cc1`, the “hERG current change (%, negative = inhibition) at 1uM” value is given as 7.38%.
Turning to `CCCNC(=O)c1ccc(N2CC3CC(C2)c2cccc(=O)n2C3)c(NC(=O)Nc2ccc(CC)cc2)c1` (centres unmarked), the “hERG current change (%, negative = inhibition) at 1uM” value was -56.1%.
With `Cc1cc(C)n2c(Br)c(CSc3nc4ccccc4s3)nc2n1`, the “hERG current change (%, negative = inhibition) at 1uM” value is -19.3%.
Under `Cc1cccc2cc(CN(Cc3ccc(F)cc3)C(=O)C(F)(F)F)c3nnnn3c12` stands 30.5%; under `CCCNC(=O)C1CC(=O)N(c2ccc(OCC(=O)Nc3cccc(C)c3C)cc2)C1` (centres unmarked), 11%; under `Cc1ccc(NC(=O)Nc2cccn(Cc3c(F)cccc3Cl)c2=O)cc1`, 13.2%.
Regarding `COc1ccc(/C=C/C(=O)NCCOc2ccc(C)cc2)cc1`, the “hERG current change (%, negative = inhibition) at 1uM” value came out at 10.5%.
In the case of `COc1ccccc1-n1cnc(N)c1C(C)=O` it was 6.83%; in that of `CCCCOc1ccc(NC(=O)CN2CCN(Cc3ccccc3)CC2)cc1`, 1.72%.
For the compound `C=CCNC(=O)CSc1nnc(C(CC)N(C)C)n1C1CCCCC1` (centres unmarked), the “hERG current change (%, negative = inhibition) at 1uM” value is on record as 8.12%.
On to `CC(C)N1CCN(Cc2cccn2-c2nccs2)CC1CCO` (centres unmarked), for which the “hERG current change (%, negative = inhibition) at 1uM” value is on record as 11.5%.
With `CC(C)C(C(=O)C=[N+]=[N-])N1C(=O)c2ccccc2C1=O` (centres unmarked), the “hERG current change (%, negative = inhibition) at 1uM” value came out at 11.2%.
For `COc1ccc(NC(=O)CN2CCN(c3ccc(F)cc3)CC2)cc1Cl`, the “hERG current change (%, negative = inhibition) at 1uM” value is given as 13.2%.
In the case of `CSCCC(NC(=O)c1cc(C(C)(C)C)oc1C)C(=O)O` (centres unmarked) it was 15.6%; in that of `COc1ccc(OCC(O)Cn2c(=N)n(CCN3CCCCC3)c3ccccc32)cc1.Cl` (centres unmarked), -51.2%.
For `COc1ccc(N=C2SC(C(=O)O)CC(=O)N2Cc2ccc(OC)c(OC)c2)cc1` (centres unmarked), the “hERG current change (%, negative = inhibition) at 1uM” value was determined as 10.8%.
For `Brc1ccc(-c2cn3c(n2)CCc2ccc4cccnc4c2-3)cc1`, the “hERG current change (%, negative = inhibition) at 1uM” value is reported as 10.5%.
Consider `CCCCn1nnc(NC(=O)c2ccc(-c3ccccc3)cc2)n1`, for which the “hERG current change (%, negative = inhibition) at 1uM” value is on record as 13.7%.
Turning to `O=C(Nc1cc(Br)ccc1O)C1CC(c2ccccc2Cl)=NO1` (centres unmarked), the “hERG current change (%, negative = inhibition) at 1uM” value is 18.5%.
On to `O=Cc1cn(Cc2ccc(F)cc2)c2ccccc12`, for which the “hERG current change (%, negative = inhibition) at 1uM” value is given as 14.4%.
With `COc1ccc(CN2CCN(Cc3ccccc3C(F)(F)F)CC2)c(OC)c1.O=C(O)C(=O)O`, the “hERG current change (%, negative = inhibition) at 1uM” value is recorded as -39.5%.
